This is part of a sample that, as a whole, favours compounds with a hit. Of some 83,000 tested, about 20% had one in any assay.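 Single-dose data. Exposure time 48 hours. Values below 10 considered active.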 A number with no mark means an inactive call. Activity calls are given as the source filed them.
Legend:
Experiment in all cases: NCI-60 one-dose screen, 48 h (100 = growth as untreated, 0 = no growth, -100 = all killed)
Conditions in all cases: 10 µM unless noted
[1] = test system: NCI-H23 lung
[2] = test system: NCI-H322M lung
[3] = test system: NCI-H460 lung
[4] = test system: HOP-92 NSCLC
[5] = test system: NCI-H522 lung
[6] = test system: A549/ATCC NSCLC
[7] = test system: 786-0 renal
[8] = test system: COLO 205 colon
[9] = test system: DU-145 prostate
[10] = test system: K-562 leukemia
[11] = test system: MALME-3M melanoma
[12] = test system: MDA-MB-231 breast
[13] = test system: RXF 393 renal
[14] = test system: SF-268 CNS
[15] = test system: SF-295 CNS
[16] = test system: SF-539 CNS
[17] = test system: UACC-257 melanoma
[18] = test system: M14 melanoma
[19] = test system: HCT-15 colon
[20] = test system: HOP-62 NSCLC

SMILES | growth [1] | growth [2] | growth [3] | growth [4] | growth [5] | growth [6] | growth [7] | growth [8] | growth [9] | growth [10] | growth [11] | growth [12] | growth [13] | growth [14] | growth [15] | growth [16] | growth [17] | growth [18] | growth [19] | growth [20]
COc1cc2cc3c(=O)n4c(cc5cc(OC)ncc54)c(=O)n3c2cn1 | 101% | 97.4% | 107% | 114% | 99.2% | 102% | 99.1% | 114% | 106% | 102% | 93.1% | 109% | 106% | 102% | 87.7% | 106% | 110% | 105% | 106% | –
COc1cc(CNC(=O)Cc2ccccc2)ccc1OCc1cn(-c2ccc(F)cc2)nn1 | 94.9% | 103% | 101% | 107% | 90.1% | 97.5% | 104% | – | 108% | 91.8% | 114% | 89.5% | 125% | 98.1% | 101% | 99.5% | 97.7% | 101% | 106% | –
C=C1C(=O)O[C@H]2[C@H]1CC/C(COC(=O)/C=C\C(=O)O)=C\CC[C@@]1(C)O[C@@H]21 | 98.9% | 105% | 107% | 108% | 97.5% | 105% | 109% | – | 112% | 109% | 99.8% | 103% | 111% | 100% | 96.7% | 93.2% | 99.8% | 110% | 105% | –
COc1ccc2[nH]c(O)c(N=NC(=O)c3oc4ccccc4c3C)c2c1 | 10.6% | 30.6% | -22.8% (active) | -44% (active) | 54.3% | -23.6% (active) | -66.9% (active) | 22.8% | 17.6% | 42.5% | -29.5% (active) | 23.8% | -36.2% (active) | 57.7% | 5.05% (active) | 37.5% | 50% | 28.7% | 41.1% | –
O=C1N=c2ccccc2=C1c1sc(=Nc2ccccc2)n(Nc2ccccc2)c1O | 102% | 107% | 101% | 102% | 90.9% | 108% | 101% | 116% | 115% | 94.4% | 108% | 95.1% | 107% | 99.5% | 102% | 104% | 106% | 99.7% | 102% | –
Cc1c(C(=O)OCCO)cc(-c2ccc(Cl)cc2)n1-c1ccc(Cl)cc1Cl | 77.6% | 84.3% | 37.7% | 91.1% | 54.7% | 47.6% | 94.1% | 108% | 62.9% | 33% | 76.2% | 74.2% | 62.8% | 70.4% | 75.3% | 77.5% | 82% | 55.6% | 53.6% | –
COc1ccc(C(O)(CCC(C)C)C(CN2CCOCC2)c2ccc(Cl)cc2)cc1 (centres undefined) | 74.6% | 88.3% | 86.8% | 77.8% | -16.9% (active) | – | 73.3% | 76.4% | 73.8% | 15.3% | 39.2% | 68.5% | 88.3% | 80.2% | – | 64.7% | 69.4% | 37.1% | 35.6% | –
COc1ccc(C(=O)C2CC2c2ccc(Cl)cc2)cc1 (centres undefined) | 95.1% | 82.7% | 94.2% | 92.7% | 68.2% | 82.8% | 89% | 106% | 97.5% | 76.1% | 94.8% | 86.4% | 95.5% | 78.8% | 141% | 98.6% | 94.2% | 92% | 97.9% | –
COc1cc(/C=C2\CN(C)C/C(=C\c3cc(CN4CCCCC4)c(O)c(OC)c3)C2=O)cc(CN2CCCCC2)c1O | 34.2% | 43.1% | 0.801% (active) | 51% | 39.8% | 45.7% | 50.1% | – | 1.15% (active) | 10.2% | 84.6% | 7.14% (active) | 29.7% | 41% | 91.7% | 48.6% | 76.9% | 70.3% | 18.6% | –
COc1cc(/C=C2\Oc3cc(OCCCN4CCCC4)ccc3C2=O)cc(OC)c1 | 69.9% | 77.1% | -71.1% (active) | 67.6% | 76.7% | 33.2% | 73.6% | 71% | 33.6% | -63.3% (active) | 93% | 53.7% | 60.4% | 72.5% | 85.7% | -90.3% (active) | 81.4% | -60.1% (active) | 5.66% (active) | –
O=c1c2cc(F)ccc2sc2c(NCCCNCCO)nc3ccc(Cl)cc3c12 | 81.6% | 79.2% | -53.8% (active) | 36.8% | – | 57.7% | 58.8% | 3.05% (active) | 37.7% | -25.8% (active) | 106% | 22.5% | 61.1% | 47.9% | 91.3% | 84.8% | 97.9% | 33.4% | 51.2% | –
Cn1cc(-c2ccc3ncc(-c4ccc(CC(=O)Nc5cc(C(C)(C)C)no5)cc4)nc3c2)cn1 | 36.6% | 20.6% | 22.8% | 46.3% | – | 33.7% | 39.2% | – | 34.3% | 22.5% | 25% | 28.7% | 32.3% | 36% | 47.2% | 27.3% | 61.2% | 34.6% | 16.3% | –
O=C(/C=C/c1ccc(C(F)(F)F)cc1)c1ccc(Nc2nc(NCCO)nc(Nc3ccc(Cl)cc3)n2)cc1 | 76.4% | 86.1% | 28.7% | 70.5% | 65.3% | 26.6% | -41% (active) | – | 58% | 12.5% | 96.3% | 59.3% | 42.8% | 50.6% | 79.6% | 51.3% | 92.1% | 54.7% | 6.59% (active) | –
CCC1=C[C@]2(C3CC(=O)N(c4ccccc4)C3=O)CC(C(C)(C)C)C[C@@H]2[C@@H]2C(=O)N(c3ccccc3)C(=O)[C@H]12 (some centres undefined) | 95.2% | 69.3% | 93.3% | 84.5% | 57.3% | 68.7% | 83.8% | 93.3% | 92% | 83.7% | 91.5% | 81.4% | 87.3% | 78.5% | 93.6% | 95.3% | 57.1% | 83.7% | 87.7% | –
Nc1nonc1-n1nncc1-c1cccnc1 | 102% | 101% | 111% | 99.8% | – | 94.7% | 104% | 114% | 112% | 105% | 96.1% | 111% | 115% | 106% | 98.2% | 102% | 112% | 104% | 101% | –
O=C(Nc1ccc(Cl)cc1F)c1cc(F)ccc1O | 1.46% (active) | – | 4.1% (active) | -7.2% (active) | -25.1% (active) | 7.57% (active) | 3.03% (active) | -1.76% (active) | 16.3% | 5.39% (active) | -21.5% (active) | -18.1% (active) | 9.69% (active) | 13.4% | -56.2% (active) | 4.32% (active) | -17.3% (active) | 2.92% (active) | 3.11% (active) | -0.133% (active)
